Measurements published in PubChem BioAssay (EPA / NIEHS).
Results filed as inconclusive are left out. Some compounds were tested as several samples or in several runs, with calls that do not always agree. The source made the active and inactive calls. Rule for the calls: active = hit-call score of the fitted dose curve at least 0.9, where 1 is the maximum; inconclusive = response in the unintended direction; inactive = score below 0.9.

What was measured:
[1] = TOX21_p53_BLA_p2_viability: Viability Assessment in the Tox21 HCT-116 p53 Agonism Beta-lactamase Assay, Phase 2 (AID 2283591);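 note: compound exposure lasted 16 h at 37 °C; actives lower the ATP signal meaning cytotoxicity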
How it was run: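 HCT116 p53-bla cells, 4000/well, dosed after 5 h plating (217-fold dilution of DMSO stocks) and incubated 16 h at 37C. Viability taken as cellular ATP by CellTiter-Glo luminescence after 30 min RT; signal loss marks cytotoxicity.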

[2] = biological target: Cellular tumor antigen p53 (Homo sapiens) (UniProt P04637); experiment: TOX21_p53_BLA_p2_ratio: Tox21 HCT-116 p53 Agonism Beta-lactamase Assay, Ratio, Phase 2 (AID 2283592)
Chain of Cellular tumor antigen p53 (Homo sapiens) (P04637 whole entry, looked up): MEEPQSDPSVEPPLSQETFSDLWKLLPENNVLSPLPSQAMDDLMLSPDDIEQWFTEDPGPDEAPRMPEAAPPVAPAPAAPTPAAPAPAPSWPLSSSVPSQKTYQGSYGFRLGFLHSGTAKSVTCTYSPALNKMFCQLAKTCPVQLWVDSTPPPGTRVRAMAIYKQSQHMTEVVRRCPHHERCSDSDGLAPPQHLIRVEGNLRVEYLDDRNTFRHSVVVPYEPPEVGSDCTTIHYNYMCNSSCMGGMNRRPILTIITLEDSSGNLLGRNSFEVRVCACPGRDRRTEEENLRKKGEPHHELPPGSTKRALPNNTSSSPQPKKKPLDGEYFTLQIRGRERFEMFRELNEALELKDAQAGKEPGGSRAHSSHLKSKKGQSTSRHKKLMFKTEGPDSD
How it was run: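 Ratio endpoint: beta-lactamase cleavage of CCF4-AM, blue (460 nm) over green (530 nm). HCT116 reporter line; 16 h treatment, 37C; substrate 2 h RT.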

[3] = TOX21_p53_BLA_p3_viability: Viability Assessment in the Tox21 HCT-116 p53 Agonism Beta-lactamase Assay, Phase 3 (AID 2283593);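 note: cells exposed to compound for 16 h before reading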
How it was run: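 HCT116 cells, 4000/well, dosed 5 h after plating by pin transfer (217-fold dilution from DMSO stock) and incubated 16 h at 37C, 5% CO2. Viability read as ATP luminescence with CellTiter-Glo after 30 min at room temperature.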

[4] = biological target: Cellular tumor antigen p53 (Homo sapiens) (UniProt P04637); experiment: TOX21_p53_BLA_p3_ratio: Tox21 HCT-116 p53 Agonism Beta-lactamase Assay, Ratio, Phase 3 (AID 2283596)
How it was run: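 Cells were seeded at 4000/well, rested 5 h at 37C, then dosed with DMSO compound solutions (217-fold dilution) for 16 h. CCF4-AM substrate was loaded for 2 h at room temperature, and the 460/530 nm emission ratio was fitted for gain of signal versus DMSO.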

[5] = TOX21_p53_BLA_p4_viability: Viability Assessment in the Tox21 HCT-116 p53 Agonism Beta-lactamase Assay, Phase 4 (AID 2283597);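 note: hits lower the luminescence signal meaning cytotoxicity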
How it was run: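 Cytotoxicity was inferred from loss of CellTiter-Glo luminescence. HCT116 cells had been dosed with compounds after 5 h plating, incubated 16 h at 37C and 5% CO2, and exposed to the CCF4-AM substrate for 2 h.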

[6] = biological target: Cellular tumor antigen p53 (Homo sapiens) (UniProt P04637); experiment: TOX21_p53_BLA_p5_ratio: Tox21 HCT-116 p53 Agonism Beta-lactamase Assay, Ratio, Phase 5 (AID 2283599)
How it was run: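 HCT-116 p53-bla cells (4000/well) plated 5 h, dosed with compound (217-fold DMSO dilution) for 16 h at 37 C; CCF4-AM substrate 2 h at room temperature. Activity is the 460/530 nm emission ratio (405 nm excitation), fitted in gain-of-signal direction versus DMSO.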

[7] = TOX21_p53_BLA_p5_viability: Viability Assessment in the Tox21 HCT-116 p53 Agonism Beta-lactamase Assay, Phase 5 (AID 2283600)
How it was run: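 Luciferase-coupled ATP quantitation of cells treated for 16 h (37C, 5% CO2) with test chemicals delivered in DMSO via a 217-fold dilution; 4000 cells/well; reagent incubated 30 min at room temperature before luminescence reading.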

[8] = biological target: Cellular tumor antigen p53 (Homo sapiens) (UniProt P04637); experiment: TOX21_p53_BLA_p4_ratio: Tox21 HCT-116 p53 Agonism Beta-lactamase Assay, Ratio, Phase 4 (AID 2283601)
How it was run: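 HCT-116 p53 beta-lactamase reporter cells (4000/well) preincubated 5 h, then compound (217-fold dilution of DMSO stock) for 16 h at 37C. CCF4-AM substrate added 2 h at room temperature; 460/530 nm emission ratio fitted upward versus DMSO.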

[9] = Tanguay_ZF_120hpf_MORT_legacy: (Legacy) Oregon State University Tanguay Lab 120 Hour Post-fertilization zebrafish Assay for Mortality (AID 2283633)
How it was run: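 Dechorionated Tropical 5D wild-type zebrafish embryos, one per well from 6 hpf, were statically exposed at 28C in the dark until 120 hpf (0.64% DMSO final). Mortality was scored as present/absent by brightfield microscopy, fitted positively versus DMSO.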

[10] = Tanguay_ZF_120hpf_YSE_legacy: (Legacy) Oregon State University Tanguay Lab 120 Hour Post-fertilization zebrafish Assay for Yolk Sac Edema (AID 2283634)
How it was run: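 Tropical 5D wild-type embryos, dechorionated with pronase at 4 hpf, were exposed singly from 6 hpf to 120 hpf under static, sealed, dark conditions at 28C with 0.64% DMSO final. Yolk sac edema was scored present/absent by brightfield microscopy.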

[11] = Tanguay_ZF_120hpf_AXIS_legacy: (Legacy) Oregon State University Tanguay Lab 120 Hour Post-fertilization zebrafish Assay for Body Axis Malformation (AID 2283635)
How it was run: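 Tropical 5D wild-type zebrafish embryos, dechorionated with pronase at 4 hpf, were placed singly in wells at 6 hpf and exposed statically to test chemical (0.64% DMSO final) at 28C until 120 hpf, then scored by brightfield for body axis defects.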

[12] = Tanguay_ZF_120hpf_EYE_legacy: (Legacy) Oregon State University Tanguay Lab 120 Hour Post-fertilization zebrafish Assay for Eye Malformation (AID 2283636);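 note: binary presence or absence of eye malformation scored by brightfield in 120 hpf larvae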
How it was run: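 5D wild-type embryos, pronase-dechorionated at 4 hpf; static exposure 6–120 hpf, 28C, dark; DMSO 0.64% final; 5uM trimethyltin chloride positive control. Binary eye-defect scoring at 120 hpf; dead embryos not scored.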

[13] = Tanguay_ZF_120hpf_SNOU_legacy: (Legacy) Oregon State University Tanguay Lab 120 Hour Post-fertilization zebrafish Assay for Snout Malformation (AID 2283637)
How it was run: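 Binary brightfield scoring of snout malformation at 120 hpf. Dechorionated 5D wild-type embryos, one per well, static exposure from 6 hpf at 28C, sealed and dark; final DMSO 0.64% (vol/vol), DMSO as baseline; 5uM trimethyltin chloride positive control.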

[14] = Tanguay_ZF_120hpf_JAW_legacy: (Legacy) Oregon State University Tanguay Lab 120 Hour Post-fertilization zebrafish Assay for Jaw Malformation (AID 2283638)
How it was run: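 Tropical 5D wild-type embryos, dechorionated with pronase at 4 hpf, were placed singly per well at 6 hpf and statically exposed at 28C until 120 hpf (0.64% DMSO final). Jaw malformation scored as present/absent by brightfield microscopy at 120 hpf, analyzed relative to DMSO.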

[15] = Tanguay_ZF_120hpf_OTIC_legacy: (Legacy) Oregon State University Tanguay Lab 120 Hour Post-fertilization zebrafish Assay for Otic Vesicle Malformation (AID 2283639)
How it was run: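 Brightfield scoring at 120 hpf, binary present/absent; DMSO negative control, 5uM trimethyltin chloride positive control. Static exposure at 28C, final DMSO 0.64% (vol/vol). Dead embryos not scored for malformation.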

[16] = Tanguay_ZF_120hpf_SOMI_legacy: (Legacy) Oregon State University Tanguay Lab 120 Hour Post-fertilization zebrafish Assay for Somite Malformation (AID 2283647)
How it was run: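 Tropical 5D wild-type zebrafish embryos, dechorionated with pronase at 4 hpf, were placed singly at 6 hpf and statically exposed until 120 hpf at 28C in 0.64% DMSO. Somite malformation was scored present/absent by brightfield microscopy versus DMSO.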

[17] = Tanguay_ZF_120hpf_PFIN_legacy: (Legacy) Oregon State University Tanguay Lab 120 Hour Post-fertilization zebrafish Assay for Pectoral Fin Malformation (AID 2283648);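 note: each larva judged yes or no for fin defect by brightfield with dead larvae skipped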
How it was run: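 Binary pectoral fin malformation call at 120 hpf by brightfield microscopy; 5D wild-type zebrafish, chorion removed at 4 hpf, one embryo per well from 6 hpf, static exposure at 28C; DMSO (0.64% final) as baseline.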

[18] = Tanguay_ZF_120hpf_PE_legacy: (Legacy) Oregon State University Tanguay Lab 120 Hour Post-fertilization zebrafish Assay for Pericardial Edema (AID 2283640)
How it was run: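 Tropical 5D wild-type zebrafish embryos were exposed statically to 120 hpf at 28C, sealed and foil-covered, in 0.64% DMSO final. Pericardial edema was scored present/absent by brightfield microscopy; dead embryos were not scored.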

[19] = Tanguay_ZF_120hpf_CFIN_legacy: (Legacy) Oregon State University Tanguay Lab 120 Hour Post-fertilization zebrafish Assay for Caudal Fin Malformation (AID 2283649)
How it was run: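 Tropical 5D wild-type embryos, dechorionated with pronase at 4 hpf, were placed singly in wells at 6 hpf and statically exposed to compound at 28C until 120 hpf (0.64% DMSO). Caudal fin malformation was scored present/absent by brightfield microscopy.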

[20] = Tanguay_ZF_120hpf_BRAI_legacy: (Legacy) Oregon State University Tanguay Lab 120 Hour Post-fertilization zebrafish Assay for Brain Malformation (AID 2283641)
How it was run: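 Tropical 5D wild-type zebrafish embryos were exposed statically in sealed, foil-covered plates at 28C until 120 hpf, with 0.64% (vol/vol) final DMSO. Brain malformation was scored present/absent by brightfield microscopy, relative to DMSO baseline.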

Measured: AC50

C=CN1CCCC1=O
inactive: [1] | [2] | [3] | [4] | [5] | [6] | [7] | [8] | [9] | [10] | [11] | [12] | [13] | [14] | [15] | [16] | [17]

OC(Cn1cncn1)(Cn1cncn1)c1ccc(F)cc1F
inactive: [1] | [2] | [3] | [4] | [5] | [6] | [7] | [8] | [9] | [10] | [11] | [13] | [14] | [15] | [18] | [17]

NNC(=O)c1ccncc1
inactive: [1] | [2] | [3] | [5] | [7] | [8] | [9] | [10] | [11] | [12] | [13] | [14] | [15] | [18] | [16] | [17] | [19]

CCCCOC(=O)c1ccccc1
inactive: [2] | [3] | [4] | [7] | [8] | [9] | [10] | [11] | [12] | [13] | [14] | [15] | [18] | [16]

CC(C)c1nnc2ccc(-c3ocnc3-c3cc(F)ccc3F)cn12
inactive: [1] | [3] | [5] | [6] | [9] | [10] | [12] | [13] | [15] | [18] | [20] | [16] | [17] | [19]

O=C(O)c1ccc2c(c1)nc(C(=O)NC1CCN(C3CC3)CC1)n2Cc1cc(-c2ccc(Cl)s2)on1
inactive: [2] | [4] | [6] | [7] | [8] | [9] | [10] | [11] | [13] | [14] | [18] | [20] | [16] | [17]

CCCCCCCCCC
inactive: [1] | [2] | [4] | [5] | [6] | [7] | [8] | [9] | [10] | [11] | [12] | [13] | [14] | [15] | [18] | [16]

CCOC(N)=O
inactive: [1] | [2] | [3] | [4] | [5] | [6] | [7] | [8] | [9] | [10] | [11] | [12] | [13] | [14] | [15] | [16] | [17]
active: [4] 88.1 µM

C[C@]12C=CC(=O)C=C1CC[C@H]1[C@@H]3C[C@@H](O)[C@](O)(C(=O)CO)[C@@]3(C)C[C@H](O)[C@@]12F
inactive: [1] | [2] | [3] | [4] | [5] | [6] | [8] | [9] | [10] | [11] | [12] | [13] | [14] | [15] | [18] | [16] | [17]

OCCOCCOCCO
inactive: [1] | [2] | [3] | [4] | [5] | [6] | [8] | [9] | [10] | [11] | [12] | [14] | [15] | [17]

Cn1c(=O)c2[nH]cnc2n(C)c1=O
inactive: [2] | [4] | [5] | [6] | [7] | [8] | [9] | [10] | [11] | [12] | [13] | [14] | [15] | [18] | [17]

CCCCCCCCCCCCCCO
inactive: [1] | [2] | [3] | [4] | [5] | [7] | [8] | [9] | [10] | [11] | [12] | [13] | [14] | [15] | [18] | [16] | [17]

OCc1c[nH]c2ccccc12
inactive: [1] | [3] | [4] | [5] | [6] | [7]
active: [2] 86.5 µM | [8] 78.9 µM

CCCCN1C(=O)[C@@H]([C@H](O)C2CCCCC2)NC(=O)C12CCN(Cc1ccc(Oc3ccc(C(=O)O)cc3)cc1)CC2
inactive: [1] | [5] | [9] | [10] | [11] | [13] | [14] | [15] | [18] | [20] | [16] | [17]
active: [2] 38.1 µM | [4] 48.8 µM | [6] 63.7 µM | [8] 57.9 µM

CCn1nc(C)c2c1C(=O)NCC(c1ccc(O)cc1)=N2
inactive: [1] | [2] | [3] | [4] | [6] | [8] | [9] | [11] | [12] | [13] | [14] | [15] | [16] | [17]
